These results are taken from PubChem BioAssay (NCI).

About 83,000 compounds went through this panel and 20% of them were active in at least one assay; those are over-represented in the sample as a whole.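 Values shown are percent growth following 48 h exposure of cells in 96-well plates to a single concentration of compound; below 10 was considered active.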 Values without a mark were called inactive. Activity calls are given as the source filed them.

Some test systems named below: NCI-H23 lung; NCI-H322M lung; HOP-62 NSCLC; NCI-H460 lung; HOP-92 NSCLC; NCI-H522 lung; A549/ATCC NSCLC; 786-0 renal; COLO 205 colon; DU-145 prostate; K-562 leukemia; MALME-3M melanoma; MDA-MB-231 breast; RXF 393 renal; SF-268 CNS; SF-295 CNS; SF-539 CNS; UACC-257 melanoma; M14 melanoma.
What all share (experiment): NCI-60 one-dose screen, 48 h (100 = growth as untreated, 0 = no growth, -100 = all killed)
What all share (conditions): 10 µM unless noted

In the case of `CCNC(=O)Oc1ccc(/C(=C(/C)Cc2ccc(OC)cc2)c2ccc(OCCN3CCCC3)cc2)cc1`, the growth in the experiment on NCI-H23 lung is 86.6%; in the experiment on NCI-H322M lung, 89%; with HOP-62 NSCLC, 93%; in the experiment on NCI-H460 lung, 55.9%; in the experiment with HOP-92 NSCLC it was 61.8%; in the experiment on NCI-H522 lung, 78.9%. Also, the growth was 66.4% in the experiment on A549/ATCC NSCLC; 68% in the experiment with 786-0 renal; 33.4% in the experiment on COLO 205 colon; 87.1% with DU-145 prostate; 2.41% (active) with K-562 leukemia; 80.6% with MALME-3M melanoma. Also, the growth in the experiment with MDA-MB-231 breast was 79.8%; with RXF 393 renal, 76.3%; in the experiment on SF-268 CNS, 78.2%; in the experiment with SF-295 CNS, 79.3%; in the experiment with SF-539 CNS it was 76.8%; with UACC-257 melanoma it was 105%. Besides, the growth in the experiment on M14 melanoma was 2.05% (active).
Regarding `C[C@@H]1CC[C@@]2(OC1)O[C@H]1C[C@H]3[C@@H]4CC=C5C[C@@H](O[C@@H]6O[C@H](CO)[C@@H](O[C@@H]7O[C@@H](CO)[C@H](O)[C@H]7O)[C@H](O)[C@H]6O[C@@H]6O[C@@H](C)[C@H](O)[C@@H](O)[C@H]6O)CC[C@]5(C)[C@H]4CC[C@]3(C)[C@H]1[C@@H]2C`, the growth with NCI-H23 lung was -95.5% (active); in the experiment with NCI-H322M lung, -87.7% (active); in the experiment on HOP-62 NSCLC it was 6.56% (active); with NCI-H460 lung it was -93.7% (active); with HOP-92 NSCLC it was -67.2% (active); with NCI-H522 lung it was -41.4% (active). The growth in the experiment on A549/ATCC NSCLC is -96.8% (active); with 786-0 renal, -89.6% (active); in the experiment on COLO 205 colon, -89.9% (active); in the experiment on DU-145 prostate, -95.2% (active); in the experiment on K-562 leukemia it was -1.01% (active); with MALME-3M melanoma, -91.6% (active). In addition, the growth was -95.3% (active) in the experiment on MDA-MB-231 breast; -95% (active) with RXF 393 renal; -54.8% (active) in the experiment on SF-268 CNS; -91.7% (active) in the experiment on SF-295 CNS; -99.2% (active) in the experiment on SF-539 CNS; -94% (active) in the experiment on UACC-257 melanoma. In addition, in the experiment with M14 melanoma, the growth is -92.6% (active).
As to `CCOC(=O)C1CCN(c2ccc(N3C[C@@H](CNCc4ccc(C(=N)N)cc4)OC3=O)cc2)CC1`, the growth in the experiment with NCI-H23 lung was 97.9%; with NCI-H322M lung, 103%; in the experiment on HOP-62 NSCLC it was 97.5%; with NCI-H460 lung, 103%; in the experiment with HOP-92 NSCLC, 90.8%; in the experiment with NCI-H522 lung, 92.6%. Also, the growth in the experiment on 786-0 renal is 100%; in the experiment with COLO 205 colon it was 103%; with DU-145 prostate it was 98.6%; in the experiment on K-562 leukemia, 99.3%; in the experiment with MALME-3M melanoma it was 83.1%; with MDA-MB-231 breast it was 99.8%. In addition, the growth is 99.7% in the experiment on RXF 393 renal; 100% with SF-268 CNS; 101% in the experiment on SF-295 CNS; 94.4% with SF-539 CNS; 102% with UACC-257 melanoma; 94.7% in the experiment on M14 melanoma.
As to `N=C(N)c1ccc(-c2ccc(-c3ccc(F)cc3)s2)s1`, the growth in the experiment on NCI-H23 lung was -62.6% (active); in the experiment with NCI-H322M lung it was -29.7% (active); in the experiment with HOP-62 NSCLC it was 57%; in the experiment on NCI-H460 lung, -64.9% (active); in the experiment on HOP-92 NSCLC, 28.5%; with NCI-H522 lung, -72% (active). Also, the growth was -65.8% (active) with A549/ATCC NSCLC; -57.5% (active) in the experiment on 786-0 renal; -80.6% (active) in the experiment on COLO 205 colon; -86.3% (active) in the experiment with DU-145 prostate; -61.4% (active) in the experiment on K-562 leukemia; 76.9% in the experiment on MALME-3M melanoma. Besides, the growth in the experiment on MDA-MB-231 breast was -54.4% (active); in the experiment with RXF 393 renal it was -69.1% (active); in the experiment on SF-268 CNS, -19.5% (active); in the experiment on SF-295 CNS, -76.4% (active); in the experiment on SF-539 CNS, -29% (active); with UACC-257 melanoma it was -50.2% (active). For the same molecule, in the experiment on M14 melanoma, the growth is -45.5% (active).
With `COc1cc(-c2nc(SCCC(C)C)nc(N3CCOCC3)c2C#N)cc(OC)c1OC`, the growth with NCI-H23 lung is 74.2%; in the experiment on NCI-H322M lung, 91.2%; in the experiment with HOP-62 NSCLC, 28.6%; with NCI-H460 lung, 12.2%; with HOP-92 NSCLC it was 81.9%; in the experiment with NCI-H522 lung, 65.8%. Moreover, the growth with A549/ATCC NSCLC was 22.4%; with 786-0 renal, 66%; in the experiment with COLO 205 colon, 63.8%; in the experiment with DU-145 prostate, 41.6%; in the experiment with K-562 leukemia, 74.5%; in the experiment with MALME-3M melanoma, 92.3%. Also, the growth with MDA-MB-231 breast is 68.5%; in the experiment with RXF 393 renal it was 101%; in the experiment on SF-268 CNS, 40.3%; with SF-295 CNS, 98.9%; with SF-539 CNS, 55.5%; in the experiment with UACC-257 melanoma it was 95.8%. Moreover, the growth in the experiment on M14 melanoma was 96%.
In the case of `COc1cc2c3c(c1O)-c1ccccc1[C@@H]1OC(=O)N(CC2)[C@H]31`, the growth in the experiment on NCI-H23 lung was 100%; with NCI-H322M lung, 113%; with HOP-62 NSCLC, 104%; with NCI-H460 lung it was 100%; in the experiment on HOP-92 NSCLC, 80.8%; in the experiment on NCI-H522 lung, 94%. The growth is 97% with A549/ATCC NSCLC; 102% in the experiment on 786-0 renal; 107% in the experiment on COLO 205 colon; 120% in the experiment on DU-145 prostate; 112% in the experiment with K-562 leukemia; 103% in the experiment on MALME-3M melanoma. Also, the growth was 93.1% in the experiment on MDA-MB-231 breast; 97.6% in the experiment on RXF 393 renal; 104% with SF-268 CNS; 103% with SF-295 CNS; 108% in the experiment with SF-539 CNS; 95.6% in the experiment on UACC-257 melanoma. For the same molecule, the growth in the experiment on M14 melanoma is 103%.
`O=C(O)C1CN(c2cccc(Cl)c2)N(c2cccc(Cl)c2)C1=O` (stereo not drawn): the growth in the experiment with NCI-H23 lung is 89.8%; in the experiment with NCI-H322M lung, 83.9%; with HOP-62 NSCLC, 88%; in the experiment with NCI-H460 lung, 102%; with HOP-92 NSCLC it was 101%; in the experiment on NCI-H522 lung, 87.1%. The growth in the experiment on A549/ATCC NSCLC was 105%; with 786-0 renal it was 96.5%; with COLO 205 colon it was 94.5%; in the experiment with DU-145 prostate, 96.2%; in the experiment on K-562 leukemia it was 101%; in the experiment on MALME-3M melanoma, 70.8%. In addition, the growth is 85.1% in the experiment with MDA-MB-231 breast; 94.9% in the experiment with RXF 393 renal; 81.7% in the experiment on SF-268 CNS; 95.6% in the experiment with SF-295 CNS; 100% in the experiment on SF-539 CNS; 99.3% with UACC-257 melanoma. Moreover, the growth with M14 melanoma was 87.8%.
Take `O=C(O)CCCc1cnc2c3sccc3nc(SCc3c(Cl)cccc3Cl)n12`: the growth with NCI-H23 lung was 62.2%; in the experiment with NCI-H322M lung, 55.3%; in the experiment on HOP-62 NSCLC, 33.9%; with NCI-H460 lung, 22.2%; in the experiment on HOP-92 NSCLC, 58.7%; in the experiment on NCI-H522 lung, -12.5% (active). Besides, the growth with A549/ATCC NSCLC was 59.5%; with 786-0 renal, 38.5%; in the experiment on COLO 205 colon, 28.3%; in the experiment on DU-145 prostate, 59.3%; in the experiment with K-562 leukemia, 20.7%; in the experiment on MALME-3M melanoma, 59.2%. Moreover, the growth was 69.6% in the experiment with MDA-MB-231 breast; 54.6% in the experiment with RXF 393 renal; 50.3% in the experiment with SF-268 CNS; 27.2% with SF-295 CNS; 41% with SF-539 CNS; 53% with UACC-257 melanoma. Moreover, the growth with M14 melanoma is 33%.
Turning to `CCCCCSB(SCCCCC)c1ccccc1`, the growth in the experiment with NCI-H23 lung was 99.9%; with NCI-H322M lung it was 103%; in the experiment on HOP-62 NSCLC, 90%; in the experiment with NCI-H460 lung it was 112%; in the experiment on HOP-92 NSCLC it was 105%; in the experiment on NCI-H522 lung, 88.3%. The growth in the experiment on A549/ATCC NSCLC is 92.4%; with 786-0 renal, 103%; in the experiment on COLO 205 colon, 106%; in the experiment with DU-145 prostate, 108%; with K-562 leukemia, 112%; with MALME-3M melanoma, 101%. Further, the growth with MDA-MB-231 breast was 105%; in the experiment with RXF 393 renal, 109%; in the experiment on SF-268 CNS it was 98.2%; in the experiment with SF-295 CNS it was 105%; in the experiment with SF-539 CNS it was 106%; in the experiment with UACC-257 melanoma, 94.4%. Moreover, the growth in the experiment with M14 melanoma is 102%.
On to `CCOC(=O)c1c(-c2ccc(Cl)cc2)c(C#N)c2c(C#N)c(N)nn2c1N`, for which the growth in the experiment with NCI-H23 lung is 85.9%; in the experiment with NCI-H322M lung, 83.4%; in the experiment with HOP-62 NSCLC, 74.9%; in the experiment on NCI-H460 lung, 77.3%; with HOP-92 NSCLC it was 63.1%; in the experiment on NCI-H522 lung it was 37.4%. The growth is 51.3% in the experiment on A549/ATCC NSCLC; 82.6% with 786-0 renal; 69.8% with COLO 205 colon; 74.9% in the experiment with DU-145 prostate; 15.4% with K-562 leukemia; 72.9% in the experiment with MALME-3M melanoma. For the same molecule, the growth was 75.7% with MDA-MB-231 breast; 77% in the experiment on RXF 393 renal; 77.3% in the experiment on SF-268 CNS; 57.2% with SF-295 CNS; 71.6% in the experiment with SF-539 CNS; 60.3% in the experiment on UACC-257 melanoma. Further, the growth with M14 melanoma is 75.5%.
In the case of `Clc1ccc(-c2nc(-c3c[nH]c4ncccc34)cs2)cc1`, the growth with NCI-H23 lung is 35% [100 µM]; in the experiment on NCI-H322M lung, 61.7% [100 µM]; with HOP-62 NSCLC, 6.83% [100 µM] (active); in the experiment on NCI-H460 lung it was 72.5% [100 µM]; in the experiment with HOP-92 NSCLC, -42.4% [100 µM] (active); in the experiment with NCI-H522 lung, 71.7% [100 µM]. Also, the growth with A549/ATCC NSCLC was 55.2% [100 µM]; in the experiment on 786-0 renal it was 34.6% [100 µM]; with COLO 205 colon it was 93.2% [100 µM]; with DU-145 prostate, 79.6% [100 µM]; in the experiment on K-562 leukemia, 100% [100 µM]; in the experiment on MALME-3M melanoma, 73% [100 µM]. In addition, the growth is 31.1% [100 µM] in the experiment on MDA-MB-231 breast; 18.5% [100 µM] in the experiment on RXF 393 renal; 40.9% [100 µM] in the experiment with SF-268 CNS; 18.6% [100 µM] in the experiment on SF-295 CNS; 20.6% [100 µM] in the experiment on SF-539 CNS; 105% [100 µM] with UACC-257 melanoma. In addition, in the experiment with M14 melanoma, the growth was 70.3% [100 µM].
